Reference: PubChem BioAssay (NCI)
About 83,000 compounds went through this panel and 20% of them were active in at least one assay; those are over-represented in the sample as a whole.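 Note: values are percent growth. 100 is the growth of untreated cells, values between 100 and 0 indicate rising inhibition; between -100 and 0 indicates cell death.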 A number with no mark means an inactive call. Activity calls are given as the source filed them. Rule for the calls: active = growth percent below 10; inactive = the rest.

Tests used:
Assay in all cases: NCI-60 one-dose screen, 48 h (100 = growth as untreated, 0 = no growth, -100 = all killed)
Details in all cases: 10 µM unless noted
[1] = system: T-47D breast
[2] = system: BT-549 breast
[3] = system: MDA-MB-435 melanoma
[4] = system: SW-620 colon
[5] = system: MCF7 breast
[6] = system: HCT-116 colon
[7] = system: HCC-2998 colon
[8] = system: KM12 colon

Compound | growth [1] | growth [2] | growth [3] | growth [4] | growth [5] | growth [6] | growth [7] | growth [8]
CCNCCCn1c2c(c3ccc(Cl)cc3c1=O)C(=O)c1cc(OC)cnc1-2 | 16.6% | 39.8% | 68.1% | -64.5% (active) | -64.9% (active) | -95.8% (active) | 68% | 32.8%
C=C1C(=O)O[C@H]2[C@H]1CC/C(COC(=O)NCc1[nH]nc3ccccc13)=C\CC[C@@]1(C)O[C@@H]21 | 37.4% | 24.3% | 37.3% | -28.9% (active) | 17.9% | -80.7% (active) | 87.5% | 55.8%
CCCCCN(CCCCC)C(=O)C(CCC(=O)O)NC(=O)c1ccc(Cl)c(Cl)c1 (stereo unspecified) | 102% | 132% | 112% | 106% | 96.7% | 112% | 113% | 114%
CN(C)c1nc(-c2ccco2)n2nc(-c3ccc(Cl)cc3)cc2n1 | 47.9% | 86.7% | 89.6% | 62.7% | 68.2% | 43.4% | 86% | 84.4%
CCOC(=O)c1cnc(SCC)nc1SC#N | 80.8% | 115% | 77.5% | 60% | 87.7% | 64.2% | 108% | 101%
C/C(=N\NC(=O)CSc1nc2ccccc2c(=O)n1CCc1ccc(S(N)(=O)=O)cc1)c1ccc(Br)cc1 | 91.9% | 93.9% | 78.3% | 77.3% | 80.5% | 41.2% | 90.7% | 74.1%
C#CCO[C@H]1CC[C@H](OCC#C)[C@@H]2[C@H]1[C@H]1C[C@@H]3[C@@]4(C)CCC[C@@](C)(C(=O)OC)[C@@H]4CC[C@@]23C=C1C(C)C | 94.6% | 106% | 106% | 103% | 90.5% | 70.4% | 94.6% | 78%
CCCCCCCC/C=C/CCCCCCCC1=NC(C)(C)CN1C(C)C | -29.2% (active) | 60.9% | -58.3% (active) | -69.8% (active) | -60.5% (active) | -74.8% (active) | -91.8% (active) | -77.1% (active)
Nc1c(N)c2ccccc2c2ccccc12 | 104% | 112% | 107% | 103% | 98.3% | 114% | 103% | 116%
O/N=C1\c2ccccc2-c2ccc(Br)cc21 | 97.2% | 115% | 113% | 119% | 91.1% | 114% | 102% | 115%
O=C1C(Cl)=C(Nc2cccc3ccccc23)C(=O)c2ccccc21 | 34.3% | 73.4% | 55.9% | 68.9% | 44% | 47.7% | 103% | 58.4%
CC(C)(C)c1nn(-c2ccccc2)c2c1C(=O)CSC(c1ccccc1Cl)N2 (stereo unspecified) | 29.3% | 44.6% | -12.4% (active) | 37.1% | 17.1% | 16.2% | 24.9% | 32.5%
CCOC(=O)c1cc(N)nc2ccccc12 | 93.7% | 105% | 108% | 91.8% | 107% | 102% | 111% | 98.4%
Nc1nc(NC2CC2)cc(-c2cccc(Cl)c2Cl)n1 | 32.2% | 54.7% | -12.2% (active) | 21.5% | 20.3% | 42.2% | 55.8% | 47.8%
CCOC(=O)C1=C(C)NC(=S)NC1c1ccccc1 (stereo unspecified) | 96.2% | 110% | 102% | 97.3% | 99.7% | 103% | 110% | 101%
C=C(C)[C@@H]1CC[C@]2(C(=O)O)CC[C@]3(C)[C@H](CC[C@@H]4[C@@]5(C)C[C@@H](CC#Cc6ccc(C(C)=O)s6)[C@H](O)C(C)(C)[C@@H]5CC[C@]43C)[C@@H]12 | 51.5% | 53.1% | 81.5% | 59.8% | 55% | 26% | 62.9% | 18.1%

Compound | growth [1] | growth [2] | growth [3] | growth [4] | growth [5] | growth [6] | growth [7] | growth [8]
COc1ccccc1-[n+]1cc(-c2ccc(-c3ccccc3)cc2)n2c1CCCCC2 | -5.11% (active) | -1.37% (active) | 6.5% (active) | 14.6% | 4.74% (active) | 6.3% (active) | 21.5% | 4.15% (active)
COc1ccc(CNc2c3ccccc3nc3ccccc23)cc1F | 35% | 49.5% | 7.6% (active) | 16.6% | 2.34% (active) | 12.3% | 5.83% (active) | 32.8%
Cc1cc(-c2ccc(N=Nc3c(S(=O)(=O)O)cc4cc(S(=O)(=O)O)cc(O)c4c3O)c(C)c2)ccc1N=Nc1c(S(=O)(=O)O)cc2cc(S(=O)(=O)O)cc(O)c2c1O | 92.2% | 108% | 103% | 114% | 101% | 109% | 106% | 114%
O=[N+]([O-])c1ccc(Sc2nc(Cl)nc(NC3CCCC3)n2)cc1 | -35.4% [100 µM] (active) | -97.1% [100 µM] (active) | -95.9% [100 µM] (active) | -63.1% [100 µM] (active) | -84.9% [100 µM] (active) | -94.3% [100 µM] (active) | -86.5% [100 µM] (active) | -96.9% [100 µM] (active)
CNC(=O)OC1C(O[C@H]2C[C@H]3[C@@H]4CC=C5C[C@@H](O)CC[C@]5(C)[C@H]4CC[C@]3(C)[C@H]2[C@H](C)C(=O)CCC(C)C)OCC(O)C1OC1OCC(O)C(O)C1OC(=O)c1ccc(OC)cc1 (stereo partly specified) | 10.2% | 18.3% | -25.7% (active) | -37.2% (active) | 3.66% (active) | 8.61% (active) | 67.3% | 36.5%
CCn1c(Cc2ccccc2Nc2c(Cl)cccc2Cl)nnc1SCC(=O)Nc1cccc(OC)c1 | 58.9% | 98.8% | 93.4% | 85.3% | 84% | 66.5% | 100% | 88%
O=C1/C(=C/N2N=C(c3ccc(Cl)cc3)CC2c2ccccc2O)SC(=S)N1c1cccc(C(F)(F)F)c1 (stereo unspecified) | 27.4% | 71.7% | 64.6% | 64.7% | 15.7% | 45.5% | 62.3% | 38%
CSC1=N/C(=C\c2cccc(OCc3ccc(Cl)cc3)c2)C(=O)N1 | 59.4% | 88.1% | 80.6% | 88.1% | 83% | 88.8% | 93% | 79.8%
COc1ccc(-n2c(COc3ccc(F)cc3)n[nH]c2=S)cc1 | 101% | 181% | 105% | 104% | 107% | 101% | 113% | 110%
CC1CCN(CCCCCOc2ccc3oc4ccc(Cl)cc4c(=O)c3c2)CC1 | 63.4% | 76.2% | 21.4% | 46.7% | 59.8% | 23.9% | 78.4% | 62.3%
CN1CCCN(CCNc2nccc(-c3c(-c4cccc(O)c4)nc4sccn34)n2)S1(=O)=O | 60.7% | 62.9% | 11% | 71% | 74.1% | 21.2% | 74.8% | 64.8%
CCCCCCCCCCCCCCCCCC(=O)OCCCCCCCCCCCCC | 98.4% | 133% | 109% | 117% | 114% | 111% | 113% | 105%
CC(C)c1ccc(-c2cnc3nonc3n2)cc1 | 42.5% | 7.62% (active) | 23.7% | 29.8% | 11.5% | 10.2% | 61.1% | 31.2%
Clc1nnc2c3ccccc3ccn12 | 108% | 97.9% | 111% | 96.7% | 107% | 103% | 115% | 109%
CCOC(=O)C(CCCCC(NC(C)=O)(C(=O)OCC)C(=O)OCC)(NC(C)=O)C(=O)OCC | 89.4% | 107% | 104% | 104% | 98.3% | 105% | 109% | 100%
CC(CN1CCN(CC(C)Nc2ccnc3cc(Cl)ccc23)CC1)Nc1ccnc2cc(Cl)ccc12 (stereo unspecified) | -21.3% (active) | 10.8% | -45.4% (active) | 5.03% (active) | 10.6% | -83.2% (active) | -5.03% (active) | 19.8%
